Source: the supplement of paper PMC6135742
Structures can show the parent of a compound that is named as a salt. ± gives the standard deviation of the averaged measurements. Over roughly 2,600 compounds, “total cell number (DAPI+ nuclei) relative to DMSO vehicle control” has its median near -1.4; the lowest 2% begin near -23. This is one part of a sample in which the lowest values are shown more often than they occur.

Test system: jimpy (Plp1 jimpy) mouse iPSC-derived oligodendrocyte progenitor cells
Assay: total cell number (DAPI+ nuclei) relative to DMSO vehicle control (SDs above negative control mean); higher = more surviving cells
Conditions: 10 µM; 3 days
Description: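 Primary phenotypic screen of >3,000 bioactive compounds (Selleck L1700 and Sigma LO1280 libraries) at a single dose of 10 µM. Compounds were added to jimpy (Plp1 mutant) mouse iPSC-derived OPCs at the start of thyroid hormone-induced oligodendrocyte differentiation, one well per compound in 384-well plates. After 3 days cells were stained for MBP, Sox10 and DAPI and imaged with an Operetta system. MBP+ oligodendrocyte number and total cell number were expressed as the number of SDs above the mean of the DMSO negative control on the same plate (n=16 control wells per plate). Hits were defined as >=4 SD for oligodendrocytes and >=2 SD for total cells.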

Structure (SMILES) | total cell number
CCNC(=O)c1noc(-c2cc(C(C)C)c(O)cc2O)c1-c1ccc(CN2CCOCC2)cc1 | -26.3
CCN(c1cc(-c2ccc(CN3CCOCC3)cc2)cc(C(=O)NCc2c(C)cc(C)[nH]c2=O)c1C)C1CCOCC1 | 2.45
Cc1cc(C)c(CNC(=O)c2cc(-c3ccc(CN4CCOCC4)cc3)cc3c2cnn3C2CCCC2)c(=O)[nH]1 | 7.3
CN[C@@H](C)C(=O)N[C@H](C(=O)N1CCC[C@H]1C(=O)Nc1snnc1-c1ccccc1)C1CCCCC1 | -4.08
O=S(=O)(O)Oc1ccc(C(c2ccc(OS(=O)(=O)O)cc2)c2ccccn2)cc1 [Sodium Picosulfate] | 0.486
O=C(O)C(=O)O.[NH-][C@@H]1CCCC[C@H]1[NH-].[Pt+2] [Oxaliplatin] | -23.4
COc1ccc2c(Oc3ccc(NC(=O)c4c(C)n(CC(C)(C)O)n(-c5ccccc5)c4=O)nc3)ccnc2c1 | -3.37
CCOC(=O)CC(=O)N1CCSC1COc1ccccc1OC (stereo not given) [Moguisteine] | -1.39
NC1(c2ccc(-c3nc4ccn5c(=O)[nH]nc5c4cc3-c3ccccc3)cc2)CCC1 | -25.6
CC1=C(C(=O)O)N2C(=O)[C@@H](NC(=O)[C@H](N)C3=CCC=CC3)[C@H]2SC1 [Cephradine] | -1.61
CN(C)CCC(c1ccc(Cl)cc1)c1ccccn1 (racemic) [(±)-Chlorpheniramine maleate] | -2.22
COc1cc(C(C)=O)ccc1OCCCN1CCC(c2noc3cc(F)ccc23)CC1 [Iloperidone] | -2.6
COc1cc2nccc(Oc3ccc(NC(=O)C4(C(=O)Nc5ccc(F)cc5)CC4)cc3)c2cc1OC | -20
CCOc1cc2ncc(C#N)c(Nc3ccc(OCc4ccccn4)c(Cl)c3)c2cc1NC(=O)/C=C/CN(C)C [Neratinib (HKI-272)] | -12.8
COc1cc2ncnc(Nc3ccc(F)c(Cl)c3)c2cc1OCCCN1CCOCC1 [Gefitinib (ZD1839)] | -20.6
CCOc1cc(C(=O)Nc2ccc(Cl)c(-c3nc4ccccc4[nH]3)c2)cc(OCC)c1OCC | -2.15
COc1cc2c(Oc3ccc(NC(=O)C4(C(=O)Nc5ccc(F)cc5)CC4)cc3F)ccnc2cc1OCCCN1CCOCC1 | -27
C=CC(=O)Nc1cc2c(Nc3ccc(F)c(Cl)c3)ncnc2cc1OCCCN1CCOCC1 [Canertinib (CI-1033)] | -24.4
COc1cc2ncnc(Nc3ccc(F)c(Cl)c3)c2cc1NC(=O)/C=C/CN1CCCCC1 | -11.6
COc1cc2ncnc(Nc3ccc(Cl)cc3F)c2cc1OC | -8.14
C=CC(=O)Nc1ccc2ncnc(Nc3ccc(OCc4cccc(F)c4)c(Cl)c3)c2c1 | -12.9
CCOc1cc2ncc(C#N)c(Nc3ccc(F)c(Cl)c3)c2cc1NC(=O)/C=C/CN(C)C [Pelitinib (EKB-569)] | -27.4
CN(C)C/C=C/C(=O)Nc1cc2c(Nc3ccc(F)c(Cl)c3)ncnc2cc1O[C@H]1CCOC1 [Afatinib (BIBW2992)] | -25.6
Cc1c(C(=O)N2CCOc3ccc(-c4ccc(N)nc4)cc3C2)ccc(S(C)(=O)=O)c1F | -3.21
NOCC(=O)O [O-(Carboxymethyl)hydroxylamine hemihydrochloride] | 1.52
N#Cc1c(O)c2c(-c3ccc(-c4ccccc4O)cc3)csc2[nH]c1=O | 0.298
c1coc(CNc2ncnc3[nH]cnc23)c1 [Kinetin] | 0.658

Structure (SMILES) | total cell number
COc1cc(/C=C(\C#N)C(=O)Nc2nnc(C(F)(F)F)s2)ccc1OCc1ccc(C(F)(F)F)cc1C(F)(F)F | -0.657
Cc1cc(/C=C/C#N)cc(C)c1Nc1ccnc(Nc2ccc(C#N)cc2)n1 [Rilpivirine] | -9.09
Oc1ccc(/C=C/c2cc(O)cc(O)c2)cc1 [Resveratrol] | -2.54 ± 1
CCN(c1nc(N)c(C(=O)NC(=N)N)nc1Cl)C(C)C [5-(N-Ethyl-N-isopropyl)amiloride] | -4.19
O=c1cc[nH]c(=S)[nH]1 [2-Thiouracil] | -0.0444
CS(=O)(=O)c1ccc(C(=O)Nc2ccc(Cl)c(-c3ccccn3)c2)c(Cl)c1 [Vismodegib (GDC-0449)] | -1.63
CNC(=O)Nc1ccc(-c2nc(N3CC4CCC(C3)O4)c3cnn(C4CCC5(CC4)OCCO5)c3n2)cc1 | -8.93
COc1ccccc1N1CCN(CCCNc2c(C)c(=O)n(C)c(=O)n2C)CC1 [Urapidil, 5-Methyl-] | -1.49
CCCCCCCCCCCCCCCCCCOP(=O)([O-])OC1CC[N+](C)(C)CC1 [Perifosine] | -0.796
CN(C)CC(c1ccc(O)cc1)C1(O)CCCCC1 (stereo not given) [Desvenlafaxine Succinate] | -3.69
CN(C)CC(c1ccc(O)cc1)C1(O)CCCCC1 (stereo not given) [Desvenlafaxine] | -0.735
Oc1ccccc1O [Pyrocatechol] | -10.2
Nc1cc(=O)[nH]c(N)n1 [2,4-Diamino-6-pyrimidinone] | -1.65
CC(C)(O)CC[C@@H](O)[C@](C)(O)[C@H]1CC[C@@]2(O)C3=CC(=O)[C@@H]4C[C@@H](O)[C@@H](O)C[C@]4(C)[C@H]3CC[C@]12C [20-Hydroxyecdysone] | -0.544
CC(S)C(=O)NCC(=O)O (stereo not given) [Tiopronin] | -2.65
C=C(C)[C@@H]1CC=C(C(=O)O)CC1 [(-)-Perillic acid] | -1.68
CN(C)c1ccc(-c2nc3ncc(Cl)c(N4CCN(CC(=O)Nc5nccs5)CC4)c3[nH]2)cc1 | 1.85
O=C1CCC(N2C(=O)c3ccccc3C2=O)C(=O)N1 (racemic) [(±)-Thalidomide] | -2.18
O=C1CCC[C@@H]2[C@H]3CCC[N+]4([O-])CCC[C@@H](CN12)[C@@H]34 (stereo not given in full) [Oxymatrine] | -0.222
COc1cc2c(N3CCN(C(=O)Nc4ccc(OC(C)C)cc4)CC3)ncnc2cc1OCCCN1CCCCC1 [Tandutinib (MLN518)] | -10.3
COc1cc2c(Nc3ccc(NC(=O)c4ccccc4)cc3)ncnc2cc1OCCCN1CCOCC1 | -26.6
C#Cc1cccc(Nc2ncnc3cc(OC)c(OCCCCCCC(=O)NO)cc23)c1 | -18.7
CCOC(=O)[C@@H](N)Cc1ccc(O)c(O)c1 [L-Dopa ethyl ester] | -2.07
C=CCNC1=C2C[C@@H](C)C[C@H](OC)[C@H](O)[C@@H](C)/C=C(\C)[C@H](OC(N)=O)[C@@H](OC)/C=C\C=C(/C)C(=O)NC(=CC1=O)C2=O [17-AAG (Tanespimycin)] | -25
CO[C@H]1/C=C\C=C(/C)C(=O)NC2=CC(=O)C(NCCN(C)C)=C(C[C@@H](C)C[C@H](OC)[C@H](O)[C@@H](C)/C=C(\C)[C@@H]1OC(N)=O)C2=O [17-DMAG (Alvespimycin) HCl] | -26.5
COC1=C2C[C@@H](C)C[C@H](OC)[C@H](O)[C@@H](C)/C=C(\C)[C@H](OC(N)=O)[C@@H](OC)/C=C\C=C(/C)C(=O)NC(=CC1=O)C2=O [Geldanamycin] | -12.3
CN(NC(=O)CC(=O)NN(C)C(=S)c1ccccc1)C(=S)c1ccccc1 [Elesclomol (STA-4783)] | -1.04

Structure (SMILES) | total cell number
CCC(C)(Oc1ccc(C2(c3ccc(OC(C)(CC)C(=O)O)cc3)CCCCC2)cc1)C(=O)O (stereo not given) [Clinofibrate] | 1.25
N[C@H]1C[C@@H]1c1ccc(-c2cccc(O)c2)cc1 | -3.31
Cc1ccc(C(=O)Cn2c3c(sc2=N)CCCC3)cc1 [Pifithrin-? (PFT?)] | 1.69
OC[C@H]1O[C@@H](n2cnc3c(N[C@H]4CCC[C@@H]4O)ncnc32)[C@H](O)[C@@H]1O | 0.458
CC(Cc1ccc(O)c(O)c1)(NN)C(=O)O (stereo not drawn) [S-(-)-Carbidopa] | -1.61
Cc1cc(Cn2cnc3c2C[C@@H](C(=O)O)N(C(=O)C(c2ccccc2)c2ccccc2)C3)ccc1N | -6.04
O=C(Nc1ccccc1-c1cn2c(CN3CCNCC3)csc2n1)c1cnc2ccccc2n1 | -27.8
C=C1C[C@@]23CC[C@H]4[C@@](C)(CCC[C@@]4(C)C(=O)O)[C@@H]2CC[C@]1(O)C3 [Steviol] | -0.619
Cc1cc(NC(=O)Nc2ccc3c(ccn3C)c2)sn1 | -1.4
CC(C)c1cc(-c2n[nH]c(=O)n2-c2ccc3c(ccn3C)c2)c(O)cc1O [Ganetespib (STA-9090)] | -25.4
CN(C[C@@H]1COCCO1)S(=O)(=O)Nc1ccc2ccc3ncc(-c4cnn(C)c4)cc3c(=O)c2c1 | -9.05
Cc1ccc(C(=O)N(CCCN)[C@@H](c2nc3cc(Cl)ccc3c(=O)n2Cc2ccccc2)C(C)C)cc1 | -27.5
Cc1ccc(C(=O)N(CCCN)[C@@H](c2oc3cc(Cl)ccc3c(=O)c2Cc2ccccc2)C(C)C)cc1 | -15.1
CNC(=O)CN(CCN(CCN(CC(=O)[O-])CC(=O)NC)CC(=O)[O-])CC(=O)[O-].[Gd+3] [Gadodiamide] | -14.9
C=CCNC(N)=S [Allylthiourea] | 6.27
CCc1ccc(OCc2ccccc2C(=O)Nc2ccc3nc(C)cc(N)c3c2)cc1 | -12.5
COc1cc2nccc(Oc3ccc(NC(=O)Nc4cc(C)on4)c(Cl)c3)c2cc1OC [Tivozanib (AV-951)] | -23.5
COc1cc(OC)c(NC(=O)Nc2cc(C)on2)cc1Cl | -0.876
COc1cc2nccc(Oc3ccc(NC(=O)NC4CC4)c(Cl)c3)c2cc1C(N)=O [Lenvatinib (E7080)] | -9.34
Nc1nccc2c1ncn2C1C=C(CO)C(O)C1O (stereo not given) [3-Deazaneplanocin A (DZNeP)] | -9.16
CN(C)C[C@H](O)Cn1c2ccc(Br)cc2c2cc(Br)ccc21 (racemic) [Wiskostatin] | -4.17
Nc1n[n+]([O-])c2ccccc2[n+]1[O-] [Tirapazamine] | -6.5
COc1ccc2[nH]c([S@@+]([O-])Cc3ncc(C)c(OC)c3C)nc2c1 [Esomeprazole Sodium] | 1.8
COc1ccc2[nH]c([S@@+]([O-])Cc3ncc(C)c(OC)c3C)nc2c1 [Esomeprazole magnesium dihydrate] | -0.604
COc1ccc2[nH]c([S+]([O-])Cc3ncc(C)c(OC)c3C)nc2c1 (stereo not given) [Omeprazole] | 5.38
COc1c(C)cnc(Cn2cnc3c(Cl)nc(N)nc32)c1C | -26.3
